3T3 cytotox – Cytotoxic Profiling in NIH 3T3 Cell Line of Diverse Libraries Using Quantitative High-Throughput Screening; 94,000 tested, 4.3% active; Potency, µM (series often up to 96.7 µM), hits mostly inhibitors; AID 1345082, 2018; NIH 3T3 viability, CellTiter-Glo ATP luminescence, 48-72 h; note: nearly all actives have a fitted effect of over 55% in size
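Cells were seeded at 400 per well, treated with pin-transferred compound, and kept 48 or 72 hr at 37 °C before CellTiter-Glo addition and luminescence imaging of cellular ATP.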
HEK293 tox – Cytotoxic Profiling in HEK 293 Cell Line of Diverse Libraries Using Quantitative High-Throughput Screening. HEK 293 viability, ATP luminescence (CellTiter-Glo), 48-72 h. Potency, µM (titrated, usually from 115 µM), most hits filed as inhibitors. 94,000 tested, 6.6% active; note: nearly all actives have a fitted effect of over 60% in size
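250 HEK 293 cells/well; compound by pintool; incubated 48 or 72 hr at 37 degree Celsius; CellTiter-Glo added, 10 min RT, luminescence imaged.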
hNpr1 antagonist – Natriuretic polypeptide receptor (hNpr1) antagonism - Primary qHTS. Atrial natriuretic peptide receptor 1 (Homo sapiens), P16066. HEK293 hNpr1 GloSensor cGMP, ANP-stimulated luminescence. Potency, µM (series often up to 46.3 µM), most hits filed as inhibitors. 76,000 tested, 1.6% active; calls by dose curve; note: nearly all actives have a fitted effect of over 60% in size
Target sequence (P16066 whole entry, looked up): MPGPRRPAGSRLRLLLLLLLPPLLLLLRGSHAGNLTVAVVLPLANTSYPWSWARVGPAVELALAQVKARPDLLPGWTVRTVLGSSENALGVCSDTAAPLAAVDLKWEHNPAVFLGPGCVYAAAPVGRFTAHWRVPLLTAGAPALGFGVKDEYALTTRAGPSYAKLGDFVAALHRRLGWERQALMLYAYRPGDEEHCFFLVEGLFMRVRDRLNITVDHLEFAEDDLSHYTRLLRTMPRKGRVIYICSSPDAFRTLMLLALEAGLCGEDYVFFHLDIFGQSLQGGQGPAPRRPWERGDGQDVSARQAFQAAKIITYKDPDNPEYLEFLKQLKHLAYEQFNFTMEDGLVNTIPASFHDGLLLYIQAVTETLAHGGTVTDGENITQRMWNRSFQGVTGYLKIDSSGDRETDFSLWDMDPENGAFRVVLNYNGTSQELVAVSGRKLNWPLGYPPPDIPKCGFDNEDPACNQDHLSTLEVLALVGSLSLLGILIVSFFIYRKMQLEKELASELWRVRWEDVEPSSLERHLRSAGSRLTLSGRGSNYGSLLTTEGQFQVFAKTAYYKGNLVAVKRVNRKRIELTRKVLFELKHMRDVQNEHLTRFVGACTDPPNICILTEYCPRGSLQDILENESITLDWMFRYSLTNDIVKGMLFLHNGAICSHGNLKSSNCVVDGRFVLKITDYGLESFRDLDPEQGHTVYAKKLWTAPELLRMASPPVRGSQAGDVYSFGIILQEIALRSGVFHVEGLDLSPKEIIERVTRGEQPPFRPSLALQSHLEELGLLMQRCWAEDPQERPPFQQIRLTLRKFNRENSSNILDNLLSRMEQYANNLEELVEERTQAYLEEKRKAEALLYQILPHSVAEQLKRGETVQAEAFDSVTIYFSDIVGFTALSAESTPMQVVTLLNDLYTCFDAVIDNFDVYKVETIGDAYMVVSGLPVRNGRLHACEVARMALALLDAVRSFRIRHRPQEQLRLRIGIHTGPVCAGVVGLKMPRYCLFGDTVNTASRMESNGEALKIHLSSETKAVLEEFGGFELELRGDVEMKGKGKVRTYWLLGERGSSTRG
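Compound pre-incubated 30 min at room temperature on GloSensor-loaded HEK293 cells stably carrying hNpr1 and the pGS-40F cGMP biosensor. Stimulation uses hNppA at 0.1 nM final; luminescence is taken at baseline and 20 min post-agonist.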
Luciferase inh – Firefly luciferase inhibition profiling of diverse chemical library using quantitative high-throughput screening | Potency, µM (series often up to 115 µM), usual class: inhibitors | AID 1347043, 2019 | purified P. pyralis luciferase, luminescence, biochemical | 76,000 tested, 2.5% active | Luciferin 4-monooxygenase (Photinus pyralis), P08659; note: nearly all actives have a fitted effect of over 65% in size
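Luminescence read by CCD imaging after purified firefly luciferase (10nM final) was added to substrate buffer holding 10uM D-luciferin and 10uM ATP, pH 7.5, pre-dosed with compound.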
Hits are given with their value; 0 = inactive; ? = inconclusive; - = not tested or not shown. The list is not random: actives were taken first. Their share in the collection is about 11%. Unless noted, calls come from the whole dose curve; as a rule, active = well fitted curve in the direction sought with a large enough effect; inconclusive = small, poorly fitted or top-dose-only effect, or another doubt; inactive = no such curve, though single readings can be large; an effect the other way counts as inactive or inconclusive.

SMILES | 3T3 cytotox | HEK293 tox | hNpr1 antagonist | Luciferase inh
C=CCOc1c(OC)ccc2c1CN(CC1CC1)C(=O)CCN2C[C@@H](O)COCc1ccccc1 | ? | 44.7µM | - | -
COCCNC(=O)CCC1CCN(C(=O)c2ccccc2Cl)CC1 | 0 | 0 | 0 | 31.6µM
O=C(NCc1ccccc1Cl)c1ccc2nnc(-c3ccoc3)n2c1 | ? | 112µM | - | -
CC(CCc1ccccc1)NC(=O)Cn1cccc1-c1nc(-c2ccc(F)cc2)no1 (stereo unspecified) | 0 | 0 | 0 | 0
COc1ccc(C(=O)N[C@H]2[C@H](O)[C@H](O)C[C@@H]2c2ccc(C(F)(F)F)cc2)cc1 | 0 | 0 | 0 | 0
CC(C)CCN1CCc2nc(C(C)C)nc(-c3ccc(O)cc3)c2C1 | 0 | 0 | - | -
CN1CCC(C(=O)N2Cc3ccccc3CC3(CCCCN3Cc3ccncc3)C2)CC1 (stereo unspecified) | 0 | 0 | - | -
CN1CCN(Cc2cnn(-c3cccc(Cl)c3)c2)CC1CCO (stereo unspecified) | ? | 0 | 0 | 0
CCCCCCNC(=O)Cc1csc2nc(C)c(-c3cc(C)n(-c4ccccc4OC)n3)c(=O)n12 | ? | ? | 0 | 0
COc1ccc(-c2cnc([C@@H]3COCCN3C3CCCCC3)[nH]2)cc1 | ? | 31.6µM | 0 | 0
O=C(Nc1ccc(Cl)cc1)c1nc2c(o1)CCN(Cc1nccs1)CC2 | ? | ? | 2.24µM | 22.4µM
O=C(Nc1ccccc1)c1cnc2n1CCN(Cc1cccc(O)c1)CC2 | ? | ? | 0 | ?
CCOC(=O)c1cccc(NC(=O)N2CC[C@@H](CC(=O)NCc3ccc(F)cc3)[C@@H](CC)C2)c1 | 0 | ? | 0 | 0
CNC(=O)c1cc(C2CC2)nc2onc(C3CCN(C(=O)c4cccc(Cl)c4)CC3)c12 | ? | 0 | - | -
O=C(NCCCc1ccccc1)c1cc(-c2ccsc2)c2nncn2n1 | 0 | ? | - | -
O=C(CCCc1ccccc1)N1CCC[C@H]1c1nc(-c2ccccc2Cl)no1 | ? | ? | 0 | 0
CC(C)n1cc(C(=O)NCc2cccnc2Oc2ccc(F)cc2F)cn1 | ? | ? | 0 | 0
O=C1CO[C@H]2CCN(Cc3ccccc3Cl)CC[C@@H]2N1c1ccccc1 | ? | 79µM | 0 | 0
COC(=O)[C@@H]1Cc2c([nH]c3ccccc23)[C@H]2C[C@@H](N3CCCCC3)C[C@@H](c3ccccc3F)N21 | ? | 22µM | 0 | 0
COc1ccc(Cn2c(=O)c(C(=O)N3CCN([S+](=O)([O-])c4cccc(C(F)(F)F)c4)CC3)nc3cccnc32)cc1 | 0 | 0 | - | -
COc1cc2c(cc1-c1cccc(C(F)(F)F)c1)OCC(C)(C)CC2CO (stereo unspecified) | 28.2µM | 31.6µM | - | -
COCCc1noc(-c2nc(-c3ccccc3F)no2)n1 | 0 | 0 | 0 | 28µM
O=C(C[C@@H]1CCNC[C@@H]1Cc1cc(-c2ccccc2)on1)NCc1ccccc1 | 100µM | ? | 0 | 0
COCCC1(N(C)C)CCN(C(=O)CC2CCCCC2)CC1 | 0 | 0 | 0 | 0
O=C(NCc1ccncc1)c1ccc(-c2ccc(N3CCCCC3)nc2)cc1 | 0 | ? | 0 | ?
SMILES | 3T3 cytotox | HEK293 tox | hNpr1 antagonist | Luciferase inh
Cn1cccc1C(=O)N1CC(Oc2cccc(-c3nc(-c4ccccc4)no3)c2)C1 | ? | 44.7µM | 0 | ?
COc1ccc(C2Cn3nnc(C(=O)N4CCC(C(=O)NC5CCC(C)CC5)CC4)c3CO2)cc1 (stereo unspecified) | 0 | 0 | 0 | 0
COCc1cc(=O)n(CC(=O)Nc2cccc(F)c2)c(N2CCOCC2)n1 | 0 | 0 | 0 | 0
c1ccc2c(Cc3nnc([C@H]4CCN(C5CCCCC5)C4)o3)c[nH]c2c1 | 0 | ? | 0 | 0
COc1ccc(CN2CCC3(CC2)C(=O)NCN3Cc2ccc(Cl)cc2)cc1 | ? | 40µM | 0 | 0
Cc1cccc(-c2ccccc2C(=O)N2CCCC(CO)(Cc3ccccc3F)C2)c1 (stereo unspecified) | 79.4µM | 20µM | 0 | 0
COc1ccc(S(=O)(=O)N[C@H]2[C@H](O)[C@H](O)C[C@@H]2c2ccccc2C)cc1 | 0 | 0 | 0 | 0
CCOC1CCOC2(CCN(C(=O)c3ccccc3)CC2)C1 (stereo unspecified) | 0 | 0 | - | -
CCN(CC)c1cc(CCC(=O)NCCN2CCCCCC2)ccn1 | 0 | 0 | 0 | 0
CCc1nc(C)c(C(=O)Nc2nn(C)c3cccc(N4CCOC4=O)c23)o1 | 0 | 0 | 0 | 0
COc1ccc(C(C)NC(=O)c2noc(-c3ccccc3F)n2)cc1OC (stereo unspecified) | ? | 0 | 0 | 0
COc1ccc2[nH]cc(CCNC(=O)CCC3CCN(C(=O)c4ccc(C)cc4)CC3)c2c1 | ? | ? | 0 | 0
Cc1cccc2nc(C(=O)N3CCn4nc(Cc5ccccc5)cc4C3)cn12 | ? | 44.7µM | ? | 0
O=C(NCc1cc2n(n1)CCNC2)c1cc2c(s1)CCCCC2 | 0 | 0 | 0 | 32µM
CN(C)c1ccc(-c2nnc([C@H]3CCN(CC4CCCCC4)C3)o2)cc1 | ? | 100µM | 0 | ?
FC(F)(F)c1ccc2nc([C@H]3CCN(C4CCCCC4)C3)[nH]c2c1 | 89.1µM | ? | 0 | 56.2µM
CC1(COCC2CC2)COc2ccc(C(=O)Nc3ccc(Cl)cc3)cc2N1 (stereo unspecified) | 35.5µM | 28.2µM | ? | 0
CN(C)CCNc1cc(-c2ccc3ccccc3n2)c2cc[nH]c2n1 | ? | 39.8µM | 0 | 0
COC(=O)CCNC(=O)C1c2ccccc2C(=O)N(Cc2ccccc2)C12CCCC2 (stereo unspecified) | 0 | 0 | 0 | 0
O=C(NCC1CCCCC1)c1ccc2nnc(C3CCOCC3)n2c1 | 0 | 0 | - | -
O=C(NCCC1CCN(C(=O)Nc2ccccc2F)CC1)c1ccccc1F | 0 | ? | 0 | 0
CN(Cc1cccnc1)c1nc2c(c(=O)[nH]1)CCN(Cc1ccccc1F)CC2 | ? | ? | 0 | 0
O=C(NCCCc1ccccc1)c1nc2sccn2c1-c1ccc(F)cc1 | ? | 100µM | - | -
COCCN1Cc2ccc(NCc3ccccc3)nc2C(C)(C(=O)Nc2cccnc2)C1 (stereo unspecified) | ? | ? | 0 | 0
Cc1cc(C(=O)N2CCNCC(O)C2)c(-c2ccccc2)o1 (stereo unspecified) | 0 | 0 | 0 | 0
N#Cc1ccc(CN2CCC(c3nc4ccc(F)cc4c(=O)[nH]3)CC2)cc1 | 0 | 0 | - | -
O=C(NCc1cccnc1)[C@@H]1C[C@@H](c2ccc(F)cc2)N(CCOc2ccccc2)C1 | ? | ? | 0 | 0

Assay outcomes deposited in PubChem by National Center for Advancing Translational Sciences (NCATS).
